Test [1] in a line: qHTS assay for identifying genotoxic compounds that show differential cytotoxicity against isogenic chicken DT40 cell lines with known DNA damage response pathways - wild type cell line (AID 743012). Note: nearly all actives have a fitted effect of over 60% in size. Note: potency is the fitted concentration of half-maximal effect. In outline:
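Viability of DNA repair-proficient chicken DT40 cells was assessed by CellTiter-Glo luminescence following 40 h compound exposure at 37 C/5% CO2.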
Background: In qHTS, concentration-response curves come from the screen itself.

Test [2] can be described thus: qHTS assay to identify small molecule antagonists of the androgen receptor (AR) signaling pathway - cell viability counter screen (AID 743033; note: nearly all actives have a fitted effect of over 45% in size).
A short description of test [3]: qHTS assay to identify small molecule antagonists of the androgen receptor (AR) signaling pathway using the MDA cell line - cell viability counter screen (AID 743041; note: nearly all actives have a fitted effect of over 45% in size; note: potency is the fitted concentration of half-maximal effect). In outline: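 Cytotoxicity counter screen: MDA-kb2 AR-luc cells, compound + R1881, 16 h, 37C, 0% CO2; CellTiter-Fluor added at 15.5 h, fluorescence read after 30 min.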
The nature of test [4]: qHTS assay to identify small molecule antagonists of the thyroid receptor (TR) signaling pathway (AID 743065). Note: nearly all actives have a fitted effect of over 55% in size. Note: potency is the fitted concentration of half-maximal effect. The method, boiled down: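 GH3.TRE-Luc rat pituitary cells (two TREs driving luciferase) were dosed with compound, then stimulated with 1 nM T3 (final) for 23.5 h at 37 C. ONE-Glo luminescence was the read-out, with CellTiter-Fluor fluorescence as the cytotoxicity counter-screen.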

In test [5] the test system is thyroid hormone receptor (rat, GH3 cells). Briefly: qHTS assay to identify small molecule agonists of the thyroid receptor (TR) signaling pathway (AID 743066; calls by dose curve; note: potency is the fitted concentration of half-maximal effect).
Test [6] addresses Estrogen receptor (Homo sapiens) (UniProt P03372). As to the kind of experiment: qHTS assay to identify small molecule antagonists of the estrogen receptor alpha (ER-alpha) signaling pathway (AID 743069; active = well fitted curve in the direction sought with a large enough effect in the signal ratio in the repeat runs, not every such curve was filed as active; inconclusive = weak or mixed curves, or effect the other way; inactive = no such curve, though single readings can be large or run the other way; the % refers to the signal ratio). In outline:
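Beta-lactamase FRET fluorescence is read after 2 hr at room temperature with LiveBLAzer B/G substrate. Before that, ER-alpha-bla HEK293 cells sit 4 hr after plating, then receive compound plus 17beta-estradiol and incubate 18 hr at 37C.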

The nature of test [7]: qHTS assay to identify small molecule antagonists of the estrogen receptor alpha (ER-alpha) signaling pathway - cell viability counter screen (AID 743074; calls by dose curve;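 note: HEK293 cells carrying ER-alpha-UAS-bla reporter stimulated with 17beta-estradiol; nearly all actives have a fitted effect of over 45% in size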).
For test [8], the target named is Estrogen receptor (Homo sapiens) (UniProt P03372). As to the kind of experiment: qHTS assay to identify small molecule agonists of the estrogen receptor alpha (ER-alpha) signaling pathway (AID 743075; calls by dose curve;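 note: HEK293 GripTite cells with ER-alpha and UAS-driven beta-lactamase reporter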; note: potency is the fitted concentration of half-maximal effect).
Test [9] shares this target. As to the kind of experiment: qHTS assay to identify small molecule agonists of the estrogen receptor alpha (ER-alpha) signaling pathway using the BG1 cell line (AID 743079). Note: nearly all actives have a fitted effect of over 20% in size. Note: potency is the fitted concentration of half-maximal effect. To be noted: BG1Luc4E2 cells, ERE-luciferase agonist, 22 h; activation: at 70.3 µM (top of the series).
Test [10] can be described thus: qHTS assay to identify small molecule antagonists of the estrogen receptor alpha (ER-alpha) signaling pathway using the BG1 cell line (AID 743080; calls by dose curve;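 note: BG1 cells stimulated with 17beta-estradiol alongside compound; nearly all actives have a fitted effect of over 25% in size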; note: potency is the fitted concentration of half-maximal effect). In outline:
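Luciferase inhibition measured with ONE-Glo after 30 min at RT in BG1Luc4E2 cells given test compounds and 17beta-estradiol for 21.5 h at 37 C; CellTiter-Fluor viability read in the same wells beforehand.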

Test [11] in a line: qHTS assay to identify small molecule antagonists of the estrogen receptor alpha (ER-alpha) signaling pathway using the BG1 cell line - cell viability counter screen (AID 743081).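 Note: compound given together with 17beta-estradiol as the ER stimulus; nearly all actives have a fitted effect of over 45% in size.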 Note: potency is the fitted concentration of half-maximal effect.
The target of test [12] is Aromatase (Homo sapiens) (UniProt P11511). As to the kind of experiment: qHTS assay to identify aromatase inhibitors (AID 743083). Note: nearly all actives have a fitted effect of over 55% in size. Note: potency is the fitted concentration of half-maximal effect.
A short description of test [13]: qHTS assay for identifying genotoxic compounds that show differential cytotoxicity against isogenic chicken DT40 cell lines with known DNA damage response pathways - Rev3 mutant cell line (AID 743014). Note: nearly all actives have a fitted effect of over 55% in size. Note: potency is the fitted concentration of half-maximal effect.
Test [14] in a line: qHTS assay to identify small molecule antagonists of the thyroid receptor (TR) signaling pathway - cell viability counter screen (AID 743064). Note: nearly all actives have a fitted effect of over 50% in size. Note: potency is the fitted concentration of half-maximal effect. In outline: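 Compounds were tested on GH3.TRE-Luc cells in the presence of T3 at 1 nM final. Following 23.5 h at 37 °C, cell viability was quantified by CellTiter-Fluor.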
Test [15] can be described thus: qHTS assay for identifying genotoxic compounds that show differential cytotoxicity against isogenic chicken DT40 cell lines with known DNA damage response pathways - Rad54/Ku70 mutant cell line (AID 743015). Note: nearly all actives have a fitted effect of over 60% in size. Note: potency is the fitted concentration of half-maximal effect.

Values joined by “and” are separate entries in the source; they are usually repeats but may differ in a detail not shown here. Identical values can stand only once. Active and inactive are the calls of the source. Unless noted, calls come from the whole dose curve; as a rule, active = well fitted curve in the direction sought with a large enough effect in the repeat runs; inconclusive = weak or mixed curves; inactive = no such curve, though single readings can be large; an effect the other way counts as inactive or inconclusive.

Sequence of Aromatase (Homo sapiens) (P11511 whole entry, looked up): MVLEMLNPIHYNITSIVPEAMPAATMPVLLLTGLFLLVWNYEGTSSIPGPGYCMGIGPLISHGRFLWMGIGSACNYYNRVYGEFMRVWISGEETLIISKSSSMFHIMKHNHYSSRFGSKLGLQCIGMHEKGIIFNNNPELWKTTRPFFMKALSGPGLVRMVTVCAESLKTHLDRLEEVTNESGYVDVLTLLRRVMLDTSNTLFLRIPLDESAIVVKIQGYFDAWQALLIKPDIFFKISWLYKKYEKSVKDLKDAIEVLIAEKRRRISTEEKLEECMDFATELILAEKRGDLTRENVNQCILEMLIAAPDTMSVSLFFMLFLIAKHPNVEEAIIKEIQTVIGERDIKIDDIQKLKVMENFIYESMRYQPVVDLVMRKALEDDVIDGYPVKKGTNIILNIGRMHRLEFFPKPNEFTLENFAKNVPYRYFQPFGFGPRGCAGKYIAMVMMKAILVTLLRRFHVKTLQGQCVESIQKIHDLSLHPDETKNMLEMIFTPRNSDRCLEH
Sequence of Estrogen receptor (Homo sapiens) (P03372 whole entry, looked up): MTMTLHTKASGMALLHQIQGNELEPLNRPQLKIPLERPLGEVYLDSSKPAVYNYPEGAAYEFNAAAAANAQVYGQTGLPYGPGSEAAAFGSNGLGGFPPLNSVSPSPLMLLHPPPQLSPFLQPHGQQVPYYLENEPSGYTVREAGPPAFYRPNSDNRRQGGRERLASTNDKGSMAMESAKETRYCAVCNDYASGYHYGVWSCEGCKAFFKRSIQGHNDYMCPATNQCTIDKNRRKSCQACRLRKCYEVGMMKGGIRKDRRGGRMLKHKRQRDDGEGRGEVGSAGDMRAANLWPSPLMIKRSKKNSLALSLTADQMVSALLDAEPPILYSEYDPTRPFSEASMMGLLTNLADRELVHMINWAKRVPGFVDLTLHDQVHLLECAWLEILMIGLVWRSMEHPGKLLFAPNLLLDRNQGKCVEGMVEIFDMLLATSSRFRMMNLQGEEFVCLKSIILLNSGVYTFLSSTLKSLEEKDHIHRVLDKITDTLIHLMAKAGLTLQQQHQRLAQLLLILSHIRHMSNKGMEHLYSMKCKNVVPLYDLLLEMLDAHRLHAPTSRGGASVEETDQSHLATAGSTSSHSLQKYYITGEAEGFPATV

For `CC(C)c1c(CN(C)C(C)Cc2ccccc2)n(C)n(-c2ccccc2)c1=O` (centres undefined), the Potency in test [1] is 6.39 µM (active); in test [4] it was 11.4 µM (active). Further, the Potency result in test [2], in [3], in test [5], in test [6], in [7] and in test [8] was “inactive” each time. Also, the Potency result in test [9], in [10], in test [11] and in test [12] was “inactive” each time.
For the molecule `O.O.O.O.O.O.O=S(=O)([O-])[O-].[Ni+2]`, in [13], the Potency is 26.1 µM (active). Moreover, the Potency result in test [2], in test [3], in [7], in test [11] and in test [12] was “inactive” each time.
Turning to `[O-][Cl+3]([O-])([O-])O`, the Potency result in test [1], in test [13], in test [2], in [3], in test [14] and in test [7] was “inactive” throughout. Also, the Potency result in test [11] and in test [12] was “inactive” throughout.
`O=[N+]([O-])c1cccc2cccc([N+](=O)[O-])c12`: the Potency in test [13] and in test [15] was 61.4 µM (active) each time. The Potency entry in test [2], in [3], in [14], in test [5], in [7] and in [11] was “inactive” in each case.
As for `N#Cc1c[nH]cc1-c1cccc2c1OC(F)(F)O2`, the Potency in test [1] is 13.7 µM (active); in test [13] it was 8.63 µM (active); in test [15], 13.7 µM (active); in test [14] it was 27.3 µM (active); in test [4] it was 12.2 µM (active); in [8], 17.4 µM [inconclusive] (active). Besides, the Potency was 48.6 µM (active) in [10] and 27.3 µM (active) in [12]. The Potency entry in test [7], in test [9] and in test [11] was “inactive” throughout.
Turning to `CO/N=C(\C(=O)OC)c1ccccc1CO/N=C(\C)c1cccc(C(F)(F)F)c1`, the Potency in test [1] is 0.344 µM (active); in test [13], 0.273 µM (active); in test [3], 5.45 µM (active); in test [14], 34.4 µM (active); in test [4] it was 0.969 µM (active); in test [12], 61.1 µM (active). For the same molecule, the Potency result in test [5] was “inactive”.
For `O=C(O)CCCCCCNC1c2ccccc2CCc2ccccc21`, the Potency result in test [1], in test [13], in [2], in test [3], in test [14] and in [6] was “inactive” throughout. In addition, the Potency result in test [8], in [9] and in test [11] was “inactive” each time. In addition, the Potency in [5] was 23.7 µM (active).
Take `Nc1ccc(N=Nc2ccccc2)cc1`: the Potency in test [1] is 61.1 µM (active); in test [13] it was 61.1 µM (active); in test [15], 56.1 µM (active); in [14], 56.1 µM (active); in [9] it was 14.1 µM (active); in [11], 43.3 µM (active). Moreover, the Potency entry in [4], in [5], in [8] and in test [12] was “inactive” throughout.
Take `CCN(CC)C(=S)S`: the Potency in [1] was 2.66 µM (active) and 5.42 µM (active) and 433 nM (active); in test [15], 5.31 µM (active) and 5.42 µM (active) and 486 nM (active); in test [14] it was 1.19 µM (active). For the same molecule, the Potency result in test [5], in test [7], in test [8], in [9] and in test [11] was “inactive” each time.
On to `Cc1c([N+](=O)[O-])cc2c(c1[N+](=O)[O-])C(C)(C)CC2(C)C`, for which the Potency result in test [1], in [15], in test [2], in test [3], in [5] and in test [7] was “inactive” in each case. In [11], the Potency entry was “inactive”. Also, the Potency is 21.9 µM [inconclusive] (active) in test [8] and 27.3 µM (active) in test [12].

The values are drawn from PubChem BioAssay (Tox21).
